Screens as filed in PubChem BioAssay.
CBFb RUNX1 block – qHTS Assay for Compounds Blocking the Interaction Between CBF-beta and RUNX1 for the Treatment of Acute Myeloid Leukemia. Runt-related transcription factor 1 (Homo sapiens) + Core-binding factor subunit beta …. AlphaScreen CBFb-His/RUNX1-biotin binding, biochemical. Potency, µM (doses to about 59.8 µM), inactives show at the top dose activity, negative = inhibition, hits mostly inhibitors. 230,000 tested, under 10 active; also: % of control where 0% means no effect
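Proteins preincubated together for 20 min at RT before compound addition; 15 min later, nickel and streptavidin beads were added and left 90 min prior to AlphaScreen measurement.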
HPGD block – qHTS Assay for Inhibitors of HPGD (15-Hydroxyprostaglandin Dehydrogenase); purified HPGD, NADH fluorescence kinetic, PGE2 substrate; Potency, µM, inactives show at the highest dose activity change, negative = inhibition, most hits filed as inhibitors; 150,000 tested, 4.3% active; active = well fitted inhibition curve with a large enough effect, not every such curve was filed as active; inconclusive = small, poorly fitted or top-dose-only effect, or another doubt; inactive = no such curve, though single readings can be large or run the other way; also: potency is read from the fitted curve at half-maximal effect; % is scaled to controls: 0 for no effect and ±100 for the full control effect
Target sequence (P15428 whole entry, looked up): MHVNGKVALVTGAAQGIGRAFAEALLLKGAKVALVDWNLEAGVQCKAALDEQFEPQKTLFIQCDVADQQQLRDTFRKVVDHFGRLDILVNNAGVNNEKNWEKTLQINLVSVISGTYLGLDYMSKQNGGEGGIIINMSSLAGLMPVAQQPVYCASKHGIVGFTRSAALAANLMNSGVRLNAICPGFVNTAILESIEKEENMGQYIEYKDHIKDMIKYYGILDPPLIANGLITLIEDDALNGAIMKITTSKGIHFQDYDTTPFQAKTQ
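NADH formation kinetics: reaction with 30 uM PGE2 and 1 mM NAD+ (final), 20 nM enzyme, Tris-HCl pH 8 with Tween 20, after 15 min compound preincubation at room temperature. Fluorescence change, last versus first of five reads.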
PNC inhibitor – High Content Assay for Compounds that inhibit the Assembly of the Perinucleolar Compartment; PC3M PTB-GFP, PNC prevalence imaging, 16 h; hits give low values; 140,000 tested, 3.1% active; activity change (PNC), negative = inhibition, % at 10 µM;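 active = readout at or below -70, meaning at least 70% loss of cells showing the perinucleolar compartment, a nuclear body marking cancer cells; inconclusive = readout between -30 and a set limit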;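 also: plate controls were DMSO wells for no effect and camptothecin positive control wells for full effect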
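PC3M cells stably expressing PTB-GFP, 750–1000 cells/well, treated 16 h at 37 °C with compound (23 nl of library stock), in duplicate. After paraformaldehyde fixation and Hoechst stain, imaged at 20x; PNC prevalence scored by image analysis.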
HttQ103 aggreg – qHTS Multiplex Assay to Identify Dual Action Probes in a Cell Model of Huntington: Aggregate Formation (GFP). PC12 HttQ103-GFP aggregates, Acumen cytometry, 40 h. Potency, µM (top dose mostly 46.1 µM), inactives show top-dose activity change, negative = inhibition, actives largely listed as inhibitors. 220,000 tested, 1.1% active. AID 1688, 2009; also: potency is read from the fitted curve at half-maximal effect; % is scaled to controls: 0 for no effect and ±100 for the full control effect; nearly all actives have a fitted effect of over 60% in size
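Quantitative HTS on tebufenozide-induced (100 nM) PC12 cells stably expressing polyQ103 Huntingtin exon 1–GFP. Reduction of bright GFP aggregates, detected by laser scanning cytometry after lysis, identified actives across the titration.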
ALDH1A1 block – qHTS Assay for Inhibitors of Aldehyde Dehydrogenase 1 (ALDH1A1); Purified ALDH1A1, NADH fluorescence, propionaldehyde substrate; Potency, µM (doses to about 75.3 µM), for inactives: at the highest dose activity, negative = inhibition, most hits filed as inhibitors; Aldehyde dehydrogenase 1A1 (Homo sapiens), P00352; 220,000 tested, 7.3% active; active = well fitted inhibition curve with a large enough effect, not every such curve was filed as active; inconclusive = small, poorly fitted or top-dose-only effect, or another doubt; inactive = no such curve, though single readings can be large or run the other way;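 also: potency is read from the fitted curve at half-maximal effect; plate controls were no enzyme wells and a reference inhibitor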
Target sequence (P00352 whole entry, looked up): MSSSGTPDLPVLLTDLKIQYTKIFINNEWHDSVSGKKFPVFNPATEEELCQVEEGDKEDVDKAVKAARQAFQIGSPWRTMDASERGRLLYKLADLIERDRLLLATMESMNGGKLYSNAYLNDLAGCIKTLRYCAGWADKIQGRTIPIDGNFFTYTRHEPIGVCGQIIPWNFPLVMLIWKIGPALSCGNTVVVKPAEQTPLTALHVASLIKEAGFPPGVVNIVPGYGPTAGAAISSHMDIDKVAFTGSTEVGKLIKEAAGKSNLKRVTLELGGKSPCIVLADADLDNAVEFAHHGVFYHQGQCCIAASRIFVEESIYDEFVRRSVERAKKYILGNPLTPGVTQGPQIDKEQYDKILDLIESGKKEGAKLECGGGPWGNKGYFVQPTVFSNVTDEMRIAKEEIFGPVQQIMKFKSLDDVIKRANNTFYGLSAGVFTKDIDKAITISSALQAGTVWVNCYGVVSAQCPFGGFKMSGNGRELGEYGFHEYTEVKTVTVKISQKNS
HTT cytoprotect – qHTS Multiplex Assay to Identify Dual Action Probes in a Cell Model of Huntington: Cytoprotection (ATP) | PC12 HTT-Q103 induced, cytoprotection, ATP luminescence, 40 h | Potency, µM (highest dose often 56.4 µM), inactives show cytoprotection (ATP increase), actives largely listed as activators | 230,000 tested, 0.14% active; also: potency is read from the fitted curve at half-maximal effect; % of control where 0% means no effect; nearly all actives have a fitted effect of over 45% in size
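ATP quantification (ATPlite) reports survival of PC12 cells in which tebufenozide, 100 nM final, switches on Htt exon 1 with 103 glutamines linked to GFP; compounds are titrated.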
The depositor's hits bear a star; [ ] = remark or other dose. This is a sample that favours compounds with a hit; in the whole collection about 11% have one here. Unless noted, calls follow the shape of the dose curve; as a rule, active = well fitted curve in the direction sought with a large enough effect; inconclusive = small, poorly fitted or top-dose-only effect, or another doubt; inactive = no such curve, though single readings can be large; an effect the other way counts as inactive or inconclusive.

What do the screens show for `Cc1ccc(-n2c(C)cc(C(=O)COC(=O)c3ccc[nH]c3=O)c2C)cc1`?
CBFb RUNX1 block: 0.0%; HPGD block: -4.5%; PNC inhibitor: -82.0*; HttQ103 aggreg: 6.1%; ALDH1A1 block: 13.8%; HTT cytoprotect: -29.6%[10 µM]

Results for CCN(CC)S(=O)(=O)c1cccc(S(=O)(=O)N2CCCCC2)c1 ?
CBFb RUNX1 block: -0.7%; HPGD block: -0.7%; PNC inhibitor: inconclusive; HttQ103 aggreg: -26.8%; ALDH1A1 block: 3.55µM*; HTT cytoprotect: 6.1%

Results for COc1cc([C@H]2[C@@H]3CCCC[C@]3(O)CCN2CC(=O)Nc2ccc(C)cc2)ccc1O ?
CBFb RUNX1 block: -0.8%; HPGD block: 4.9%; PNC inhibitor: -100.0*; HttQ103 aggreg: 16.0%; ALDH1A1 block: 0.1%; HTT cytoprotect: 6.1%

How did Cc1ccc(N2C(=O)C3CC(c4ccccc4)=C4C5C=CC(C6C(=O)N(c7ccc(C)cc7)C(=O)C56)C4C3C2=O)cc1 (configuration not stated) do in these assays?
CBFb RUNX1 block: 2.6%; HPGD block: -7.1%; PNC inhibitor: inconclusive; HttQ103 aggreg: -1.5%; ALDH1A1 block: 1.12µM*; HTT cytoprotect: 18.3%[10 µM]

What do the screens show for `CC1(C)CC(N2CCCC2)=CC(=[N+]2CCCCC2)C1`?
CBFb RUNX1 block: 4.4%; HttQ103 aggreg: 8.91µM*; ALDH1A1 block: -2.2%

Results for CC1=NN(C(=S)Nc2ccccc2)C(c2ccccc2)C1 (configuration not stated) ?
CBFb RUNX1 block: -3.0%; HPGD block: -3.3%; PNC inhibitor: 11.7; HttQ103 aggreg: 22.5%; ALDH1A1 block: -11.6%

How did CCC(=O)Nc1ccc(C(=O)Cn2ncc(Cl)c(Cl)c2=O)cc1 do in these assays?
CBFb RUNX1 block: -8.3%; HttQ103 aggreg: 9.3%[9.22 µM]; ALDH1A1 block: 2.24µM*; HTT cytoprotect: -21.8%[10 µM]

Results for CN(C)CCCN1c2ccccc2C(C)(C)c2ccccc21 ?
HPGD block: -7.4%; HttQ103 aggreg: -26.5%; ALDH1A1 block: -7.6%[13.5 µM]; HTT cytoprotect: inconclusive

Results for CCOC(=O)/C=C/COc1ccccc1[N+](=O)[O-] ?
CBFb RUNX1 block: -2.8%; HttQ103 aggreg: 9.8%; ALDH1A1 block: -2.1%; HTT cytoprotect: -10.5%

Results for CCC/C=C(\CCC)C(NS(C)(=O)=O)c1ccccc1 (configuration not stated) ?
CBFb RUNX1 block: 11.8%; HPGD block: -2.3%; ALDH1A1 block: -3.8%; HTT cytoprotect: -26.5%

What do the screens show for `COc1cc2c(cc1NC(=O)c1cccc(S(=O)(=O)N(C)C)c1)oc1ccccc12`?
CBFb RUNX1 block: -1.8%; HPGD block: inconclusive; PNC inhibitor: -107.1*; HttQ103 aggreg: 15.1%; ALDH1A1 block: inconclusive; HTT cytoprotect: inconclusive

How did O=C(NC(=S)Nc1ccc(O)cc1)c1ccccc1Cl do in these assays?
CBFb RUNX1 block: -2.5%; HttQ103 aggreg: -9.0%[9.22 µM]; ALDH1A1 block: 17.8µM*; HTT cytoprotect: -11.1%[10 µM]

What do the screens show for `Cn1c(-c2ccc3c(c2)OCO3)cnc1NCc1ccccc1Cl`?
CBFb RUNX1 block: -4.6%; HttQ103 aggreg: 1.6%[9.22 µM]; ALDH1A1 block: inconclusive; HTT cytoprotect: -2.7%[10 µM]

What do the screens show for `O=C(c1ccccc1-c1nc(-c2ccc(F)cc2)no1)N1CCCC1`?
CBFb RUNX1 block: -3.8%; HPGD block: -5.7%; PNC inhibitor: -100.0*; HttQ103 aggreg: 5.0%; ALDH1A1 block: inconclusive; HTT cytoprotect: 11.7%

Results for CC1(C)C2CC=C(/C=N/NC(=S)Nc3cccnc3)C1C2 (configuration not stated) ?
CBFb RUNX1 block: -18.2%; HttQ103 aggreg: -6.6%; ALDH1A1 block: 0.3%; HTT cytoprotect: -13.2%[10 µM]

How did Cc1cc(C)n(S(=O)(=O)c2ccc(C(C)(C)C)cc2)n1 do in these assays?
CBFb RUNX1 block: 11.6%; HPGD block: 20µM*; PNC inhibitor: inconclusive; HttQ103 aggreg: inconclusive; ALDH1A1 block: 12.6µM*; HTT cytoprotect: -16.3%[0.074 µM]

What do the screens show for `Clc1ccc2c(NCc3ccccn3)ncnc2c1`?
CBFb RUNX1 block: -6.2%; HPGD block: inconclusive; PNC inhibitor: 22.4; HttQ103 aggreg: -39.6%; ALDH1A1 block: 3.55µM*; HTT cytoprotect: 2.1%

Results for CO[C@@H]1COC(=O)[C@H]2CCCN2C(=O)[C@@H](C)COC(=O)CCC[C@H]1C ?
CBFb RUNX1 block: 8.8%[13.1 µM]; ALDH1A1 block: 9.9%[13.5 µM]; HTT cytoprotect: inconclusive

How did COc1ccccc1-c1nccc(NCc2ccccc2)n1 do in these assays?
ALDH1A1 block: 4.2%; HTT cytoprotect: -3.2%

How did COCCNC(=S)Nc1cc(OC)c(OC)cc1C#N do in these assays?
CBFb RUNX1 block: 0.8%; HttQ103 aggreg: 1.9%[9.22 µM]; ALDH1A1 block: inconclusive; HTT cytoprotect: -18.8%

Results for COC/C=C/C1=CC2=CC(=O)C(C)(OC(=O)CCc3ccccc3)C(=O)C2=CO1 (configuration not stated) ?
CBFb RUNX1 block: 7.9%; HPGD block: -5.3%; ALDH1A1 block: 7.2%; HTT cytoprotect: -37.5%

What do the screens show for `N=C(N)SCCSC(=N)N`?
HPGD block: -12.3%; ALDH1A1 block: 9.8%[13.5 µM]; HTT cytoprotect: -1.3%[10 µM]

How did CCOc1ccc(NC(=O)c2ccco2)cc1 do in these assays?
CBFb RUNX1 block: 1.1%; HPGD block: -4.5%; PNC inhibitor: 30.5; HttQ103 aggreg: 3.7%; ALDH1A1 block: 2.9%; HTT cytoprotect: -15.8%[1.9 µM]

Results for O=S(=O)(O)C(c1ccccc1)[C@@H](O)c1ccccc1 (some centres not stated) ?
HPGD block: -9.3%; ALDH1A1 block: 24.2%[13.5 µM]
